Screen size: about 340,000 compounds; about 3,300 (0.97%) were called active. The sample holds actives, similar compounds and a random draw of the others, so the mix is not that of the screen.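 The calls were made as follows: active = inhibition above the mean over all tested compounds plus 3 SD (cut at about 30% in these data); inactive = the rest.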
The molecules below were run against Platelet-activating factor acetylhydrolase 2, cytoplasmic (Homo sapiens) (UniProt Q99487) (assay: inhibition of cytoplasmic PAF acetylhydrolase 2 – biochemical, fluorescence polarization, human, primary screen (AID 492956;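 also: inhibitors block probe labeling of enzyme so polarization drops; 0% = enzyme with DMSO and 100% = wells lacking PAFAH2 protein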)). Conditions: recombinant PAFAH2, FP-rhodamine activity probe, at 3.39 µM, active compounds read high.
In the case of `O=C(CCN1CCN(C/C=C/c2ccccc2)CC1)Nc1cccc(F)c1`, the inhibition is reported as -0.13% (inactive). For `COc1ccc(C(=O)C2CCCN(C(=O)c3cc4nc(C)cc(C)n4n3)C2)cc1F` (stereo not drawn), the inhibition was -3.28% (inactive). With `Cc1cc(C(=O)NCCc2ccc(Cl)cc2)c(C)o1` the inhibition was 4.91% (inactive). `COc1cccc(CNC(=O)C2CCN(S(=O)(=O)c3cccc4cccnc34)CC2)c1` was tested, and the inhibition was -7.61% (inactive). For `COC(=O)Nc1nc2ccc(Sc3ccccc3)cc2[nH]1`, the inhibition was -5.35% (inactive). For `CCCCn1c(N)c(N(Cc2ccccc2OC)C(=O)COc2cc(C)ccc2Cl)c(=O)[nH]c1=O`, the inhibition was -1.09% (inactive). For `COc1cccc(/C=C/C(=O)OCC(=O)N2CCN(c3ccccc3)CC2)c1`, the inhibition was 1.44% (inactive). For `CCn1c(Cc2ccc(OC)cc2)nnc1SCC(=O)Nc1ccc(N2CCOCC2)cc1`, the inhibition was -3.23% (inactive). For `Cc1cc(C)n(CC(C)NCc2c(C(=O)N3CCOCC3)nc3c(C)cccn23)n1` (stereo not drawn), the inhibition was -0.83% (inactive). `O=C(CSc1ccccc1)Nc1cccc(S(=O)(=O)N2CCOCC2)c1` was tested, and the inhibition was -0.86% (inactive). With `Cc1c(Br)cc(C(=O)N2CCCCCC2)c(C)c1C` the inhibition was 1.14% (inactive). For `COc1ccc(C(=O)NCC(=O)N/N=C/c2ccc([N+](=O)[O-])o2)cc1OC`, the inhibition was 0.4% (inactive). `COc1cc(NC(=O)COC(=O)c2cnc(C)cn2)c(C)cc1[N+](=O)[O-]` was tested, and the inhibition was 4% (inactive). For `COc1ccc(S(=O)(=O)N2CCOCC2)cc1NC(=O)CSc1cc(C)ccc1C`, the inhibition was 2.32% (inactive). For `CC(C)Nc1nnc(SC(C)C(=O)N(C)C2CCCCC2)s1` (stereo not drawn), the inhibition was 9.89% (inactive). In the case of `CCc1cc(CNC(=O)CC2C(=O)NCCN2Cc2ccccc2C(F)(F)F)on1` (stereo not drawn), the inhibition is reported as -1.63% (inactive). With `Cc1ccc(S(=O)(=O)N(C)C)cc1NC(=O)COC(=O)/C=C/c1cccs1` the inhibition was 59.3% (active). `CC1=NN(c2ccc(Cl)c(C(=O)O)c2)C(=O)/C1=C/c1ccc(-c2ccccc2[N+](=O)[O-])o1` was tested, and the inhibition was 36.5% (active). For `CC(C)N(Cc1ccccc1)C(=O)COC(=O)c1ccccc1SCC(=O)N1CCCC1`, the inhibition was -10.1% (inactive). For `N#Cc1ccccc1Sc1ccccc1C(=O)OCC(=O)NC1CCCCC1`, the inhibition was 31% (active). For `CCCC(CCC(=O)OC)(C(=O)OCC)c1csc(N)n1` (stereo not drawn), the inhibition was 3.59% (inactive). With `O=C(OCCN1C(=O)c2ccccc2C1=O)[C@@H]1CC(O)CN1S(=O)(=O)c1ccccc1[N+](=O)[O-]` (stereo partly drawn) the inhibition was 3.85% (inactive). For `CCCCNS(=O)(=O)c1ccc2nc(SCC(=O)Nc3cc(C)cc(C)c3)[nH]c2c1`, the inhibition was -16.9% (inactive). With `CCC(C)C(NC(=O)C1CCC(=O)N1C(=O)OCc1ccccc1)C(=O)NC(C(=O)N1CCCC1C(N)=O)C(C)CC` (stereo not drawn) the inhibition was 45% (active). With `O=C(COC(=O)/C=C/c1ccc(Br)o1)Nc1cccc(S(=O)(=O)N2CCOCC2)c1` the inhibition was 42% (active). For `Cc1cc(C)c2nc(NC(=O)C3CCCO3)sc2c1` (stereo not drawn), the inhibition was -3.31% (inactive). With `O=C(NNC(=O)c1cc(S(=O)(=O)N2CCCCC2)ccc1Cl)c1ccccc1O` the inhibition was 8.97% (inactive). With `COc1ccc(NC(=O)c2cccc(Cl)c2)c[n+]1[O-]` the inhibition was -0.76% (inactive). In the case of `CN(CCc1ccccc1)C(=O)c1cccc(NC(=O)Cc2cccc(NC(=O)C3CCCN(C(=O)C4CCC4)C3)c2)c1` (stereo not drawn), the inhibition is reported as -1.94% (inactive). `C[C@H]1CCC(=O)N([C@H](CSc2ccccc2)Cc2ccccc2)CC1` was tested, and the inhibition was 4.65% (inactive). For `Cc1cc(C(=O)COC(=O)C2CC2)c(C)n1-c1ccc(F)cc1`, the inhibition was 44.5% (active). With `N#Cc1cccc(NC(=O)COC(=O)c2ccccc2C(=O)c2ccc(Cl)c([N+](=O)[O-])c2)c1` the inhibition was 58.9% (active). For `CCCc1cc(=O)[nH]c(SCc2ccc(C#N)cc2)n1`, the inhibition was -7.81% (inactive). `O=C(CNS(=O)(=O)c1ccccc1)NCC(=O)OCc1ccccc1F` was tested, and the inhibition was 10.3% (inactive). For `O=C(COC(=O)c1ccccc1C(=O)c1ccccc1)c1ccco1`, the inhibition was 43% (active). `Cc1cccc(C2C3=C(CCCC3=O)N=C3c4ccccc4C(=O)C32)c1` (stereo not drawn) was tested, and the inhibition was 9.45% (inactive). For `C=CCN(C(=O)Cn1ncc2c1-c1cc(C)ccc1OC2)c1ccccc1`, the inhibition was 7.42% (inactive). `Cc1cnc(NC(=O)C2CCCC2)s1` was tested, and the inhibition was 1.44% (inactive). For `COCCNC(=O)c1snc2ccc(Cl)cc12`, the inhibition was -2.13% (inactive). For `CCCCN(C)c1ccc([N+](=O)[O-])cc1`, the inhibition was -0.55% (inactive). In the case of `CCc1ccc2oc(-c3ccc(N)cc3)nc2c1`, the inhibition is reported as 8.24% (inactive). In the case of `CCn1ncc(Br)c1C(=O)Nc1cc(C)ccc1F`, the inhibition is reported as 4.13% (inactive). `COc1cc(NC(=O)COC(=O)c2ccc([N+](=O)[O-])s2)cc(OC)c1OC` was tested, and the inhibition was 36.9% (active). `COc1ccc(C(=O)Nc2cccc(/C=C(/CCC(=O)O)c3nc4ccccc4s3)c2)cc1` was tested, and the inhibition was -4.68% (inactive). In the case of `O=C(CSc1n[nH]c(-c2cccnc2)n1)Nc1ccc(Cl)cc1`, the inhibition is reported as -7.75% (inactive). `COc1ccc(C2(CNC(=O)Cc3ccc(OC)c(OC)c3)CCCC2)cc1` was tested, and the inhibition was 0.3% (inactive). `CCN(CC)CCCN1C(=O)C(=O)/C(=C(/O)c2c(C)nc3ccccn23)C1c1ccc(C)o1` (stereo not drawn) was tested, and the inhibition was -8% (inactive). `CC(=O)Nc1ccc(N2C(=O)CCC2=O)cc1C` was tested, and the inhibition was -0.05% (inactive). In the case of `O=C(COC(=O)c1n[nH]c2ccccc12)NCc1ccccc1`, the inhibition is reported as 35.5% (active). With `CC(=O)N1c2ccc(S(=O)(=O)N3CCC(C(=O)N4CCN(c5ccccc5)CC4)CC3)cc2CC1C` (stereo not drawn) the inhibition was -4.15% (inactive). With `O=C1N(c2ccccc2)C(=Nc2ccccc2)SC12CC2` the inhibition was -1.71% (inactive). `CC1CC(C)CN(C(=O)COC(=O)c2ccc3ncsc3c2)C1` (stereo not drawn) was tested, and the inhibition was 9.71% (inactive). In the case of `Cc1cc(C)cc(C(=O)OCC(=O)NCCNC(=O)COC(=O)c2cc(C)cc(C)c2)c1`, the inhibition is reported as 3.14% (inactive). With `Cn1c2c(c(=O)n(C)c1=O)CN(Cc1ccco1)CN2` the inhibition was -2.71% (inactive). `CN(CC(=O)Nc1ccc(OC(F)F)cc1)S(=O)(=O)/C=C/c1ccccc1` was tested, and the inhibition was 3.38% (inactive). In the case of `Cc1ccc(-c2nc3c(cnn3-c3ccccc3)c(=O)o2)cc1`, the inhibition is reported as 59.4% (active). In the case of `COc1ccc(S(=O)(=O)N2CCOCC2)cc1NC(=O)CSc1nnc(NC2CC2)s1`, the inhibition is reported as 3.17% (inactive). For `O=C1C2(c3ccccc3)CN(CCCO)CC1(c1ccccc1)CN(CCCO)C2`, the inhibition was 7.66% (inactive). With `COc1ccc(S(=O)(=O)N2CCOCC2)cc1NC(=O)Cc1coc2cc(C)ccc12` the inhibition was 39.9% (active). In the case of `Cc1cnc(NC(=O)c2ccccn2)s1`, the inhibition is reported as 13.5% (inactive). For `O=C(Cc1ccc(S(=O)(=O)N2CCOCC2)s1)NCCOc1ccccc1F`, the inhibition was 38.8% (active). For `O=S(=O)(c1ccc(NC(=S)NN=C(C2CC2)C2CC2)cc1)N1CCOCC1`, the inhibition was 8.93% (inactive). `COc1ccc(NC(=O)COC(=O)c2n[nH]c3ccccc23)c(OC)c1` was tested, and the inhibition was 7.22% (inactive).
